Data taken from ChEMBL document CHEMBL3988442, “University of Dundee, Small-Polar-MMV Screening Library” (2021).
For part of these data: Potency and affinity values are given separately.

Columns and labels:
Design in all cases: scale not given: direction of the effect not stated beside the values
[1] = biological target: Protein translocase subunit SecA (Escherichia coli (strain K12)) (UniProt P10408); assay: Assay to Identify E. coli SecA ATPase Inhibitors; type: functional; conditions: 30 µM
[2] = biological target: T1, Ubiquitin-activating enzyme e1, putative (Leishmania donovani (strain BPK282A1)) (UniProt E9BSI1); assay: Leishmania donovani Ubiquitin Activating Enzyme (LdE1); type: functional; conditions: 30 µM
T1 sequence (whole entry): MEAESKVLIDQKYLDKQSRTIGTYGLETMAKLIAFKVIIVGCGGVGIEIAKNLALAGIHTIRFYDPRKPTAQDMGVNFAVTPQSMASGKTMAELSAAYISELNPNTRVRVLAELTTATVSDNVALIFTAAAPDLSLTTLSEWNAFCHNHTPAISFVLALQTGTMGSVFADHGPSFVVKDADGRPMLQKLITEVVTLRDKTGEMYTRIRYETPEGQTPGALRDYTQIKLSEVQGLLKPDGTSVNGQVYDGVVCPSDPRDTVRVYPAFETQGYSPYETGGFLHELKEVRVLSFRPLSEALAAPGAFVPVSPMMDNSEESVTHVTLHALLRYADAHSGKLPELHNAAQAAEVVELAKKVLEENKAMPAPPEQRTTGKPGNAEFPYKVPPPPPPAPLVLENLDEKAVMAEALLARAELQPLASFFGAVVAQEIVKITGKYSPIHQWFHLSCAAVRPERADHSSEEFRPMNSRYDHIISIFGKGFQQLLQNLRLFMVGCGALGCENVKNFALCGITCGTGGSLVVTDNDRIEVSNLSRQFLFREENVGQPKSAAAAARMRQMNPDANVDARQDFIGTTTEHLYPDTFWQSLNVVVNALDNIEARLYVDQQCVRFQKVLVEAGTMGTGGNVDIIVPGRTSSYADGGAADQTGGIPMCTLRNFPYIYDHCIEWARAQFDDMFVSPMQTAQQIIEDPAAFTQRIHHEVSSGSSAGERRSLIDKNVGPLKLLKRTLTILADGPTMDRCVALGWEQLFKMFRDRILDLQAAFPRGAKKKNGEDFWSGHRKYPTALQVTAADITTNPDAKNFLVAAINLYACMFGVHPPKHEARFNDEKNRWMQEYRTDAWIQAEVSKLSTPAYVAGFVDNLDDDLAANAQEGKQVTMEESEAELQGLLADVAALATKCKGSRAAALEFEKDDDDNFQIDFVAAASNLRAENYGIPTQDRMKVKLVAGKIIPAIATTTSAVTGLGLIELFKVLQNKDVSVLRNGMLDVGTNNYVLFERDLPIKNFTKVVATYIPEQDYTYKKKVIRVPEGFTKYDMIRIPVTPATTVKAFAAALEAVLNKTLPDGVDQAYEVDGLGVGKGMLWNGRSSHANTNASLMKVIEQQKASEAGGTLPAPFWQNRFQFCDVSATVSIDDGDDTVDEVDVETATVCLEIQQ

[3] = biological target: AMP-activated protein kinase, AMPK (Homo sapiens) (UniProt P54646+O43741+P54619+Q9UGJ0+Q9Y478+Q13131+Q9UGI9); assay: AMP-dependent Kinase enzyme assay. An in vitro enzyme assay that detects ADP turnover that is directly proportional to AMPK activity. This uses naive AMPK that is activated during the assay with MK-8722; type: functional; conditions: 30 µM
[4] = biological target: Sialic acid-binding Ig-like lectin 9 (Homo sapiens) (UniProt Q9Y336); assay: Hs-Siglec9 ALPHAscreen SOP 20170721; conditions: 10 µM
Sialic acid-binding Ig-like lectin 9 (Homo sapiens), sequence (Q9Y336 whole entry): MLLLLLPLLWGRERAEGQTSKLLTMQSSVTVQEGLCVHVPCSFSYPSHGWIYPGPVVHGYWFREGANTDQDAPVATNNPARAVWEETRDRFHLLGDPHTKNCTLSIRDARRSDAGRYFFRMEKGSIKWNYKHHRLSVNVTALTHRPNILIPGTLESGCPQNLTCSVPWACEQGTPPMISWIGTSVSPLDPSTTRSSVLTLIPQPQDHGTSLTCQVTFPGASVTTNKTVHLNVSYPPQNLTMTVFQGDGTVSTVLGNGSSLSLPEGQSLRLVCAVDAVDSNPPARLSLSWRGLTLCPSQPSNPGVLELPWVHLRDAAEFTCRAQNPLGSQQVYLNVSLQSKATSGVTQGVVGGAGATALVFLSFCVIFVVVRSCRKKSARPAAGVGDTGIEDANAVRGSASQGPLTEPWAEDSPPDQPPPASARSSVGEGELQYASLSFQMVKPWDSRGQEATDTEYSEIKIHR

Trypanosoma cruzi = assay: Trypanosoma cruzi phosphomannomutase and mannose-1-phosphate guanylyltransferase assay; type: functional; conditions: 10 µM
[5] = biological target: T2, Arginase-2, mitochondrial (Homo sapiens) (UniProt P78540); assay: in vitro enzyme assay to detect the production of urea directly proportional to the activity of Arginase II; type: functional; conditions: 33.3 µM; note: in the data most compounds retested in dose-response had high values
T2 sequence (whole entry): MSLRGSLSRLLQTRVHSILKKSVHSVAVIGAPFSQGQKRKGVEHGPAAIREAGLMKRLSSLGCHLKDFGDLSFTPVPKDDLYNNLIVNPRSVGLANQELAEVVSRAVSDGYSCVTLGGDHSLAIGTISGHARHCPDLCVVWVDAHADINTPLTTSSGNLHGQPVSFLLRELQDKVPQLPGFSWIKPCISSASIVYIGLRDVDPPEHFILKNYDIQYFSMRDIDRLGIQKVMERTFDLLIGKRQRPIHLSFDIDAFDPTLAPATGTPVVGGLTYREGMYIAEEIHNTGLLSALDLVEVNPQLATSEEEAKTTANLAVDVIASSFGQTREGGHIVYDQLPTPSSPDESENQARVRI

[6] = biological target: T3, Proteasome subunit beta (Trypanosoma cruzi) (UniProt O96673); assay: Trypanosoma cruzi proteasome chymotrypsin-like activity (TcProtChymo) assay.; note: in the data most compounds retested in dose-response had high values; type: functional; conditions: 9.37 µM
T3 sequence (whole entry): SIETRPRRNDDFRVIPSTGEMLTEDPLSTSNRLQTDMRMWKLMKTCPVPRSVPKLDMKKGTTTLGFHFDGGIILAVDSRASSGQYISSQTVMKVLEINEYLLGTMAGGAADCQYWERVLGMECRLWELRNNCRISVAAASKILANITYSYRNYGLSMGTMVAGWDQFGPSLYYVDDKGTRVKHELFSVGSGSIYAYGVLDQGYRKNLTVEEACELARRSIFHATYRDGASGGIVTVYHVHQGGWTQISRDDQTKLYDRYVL

Homo sapiens = species: Homo sapiens; assay: To identify inhibition of the IFN signalling (Jak-Stat) pathway via expression of an eGFP reporter gene under the control of an IFN-stimulated response element (ISRE) containing MxA promoter.; type: functional; conditions: 30 µM
[7] = biological target: T4, Tyrosyl-tRNA synthetase, putative (Trypanosoma cruzi (strain CL Brener)) (UniProt Q4DSP6); assay: Trypanosoma cruzi tyrosyl tRNA synthetase (TcYRS) _High Tyrosine SOP; type: functional; conditions: 30 µM; note: in the data most compounds retested in dose-response had high values
T4 sequence (whole entry): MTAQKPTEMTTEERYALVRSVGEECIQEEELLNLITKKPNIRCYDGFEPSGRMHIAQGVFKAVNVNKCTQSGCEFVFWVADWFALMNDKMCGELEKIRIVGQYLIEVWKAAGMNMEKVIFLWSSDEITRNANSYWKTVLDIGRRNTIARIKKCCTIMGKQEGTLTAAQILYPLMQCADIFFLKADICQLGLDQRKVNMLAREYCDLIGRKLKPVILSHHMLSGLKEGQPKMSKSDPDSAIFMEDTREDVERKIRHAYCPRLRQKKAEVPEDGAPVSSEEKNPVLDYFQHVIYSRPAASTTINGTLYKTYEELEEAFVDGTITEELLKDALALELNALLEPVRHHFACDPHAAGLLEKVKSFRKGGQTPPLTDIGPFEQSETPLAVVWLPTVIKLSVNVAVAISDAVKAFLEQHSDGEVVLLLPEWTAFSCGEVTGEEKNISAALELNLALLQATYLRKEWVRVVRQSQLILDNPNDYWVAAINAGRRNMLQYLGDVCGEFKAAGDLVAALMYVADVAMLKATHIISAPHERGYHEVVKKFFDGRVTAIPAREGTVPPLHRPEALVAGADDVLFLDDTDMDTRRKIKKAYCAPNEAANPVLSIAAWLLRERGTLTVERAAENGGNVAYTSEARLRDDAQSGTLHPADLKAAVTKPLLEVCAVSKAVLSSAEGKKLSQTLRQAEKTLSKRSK

[8] = biological target: T4, Tyrosyl-tRNA synthetase, putative (Trypanosoma cruzi (strain CL Brener)); assay: Trypanosoma cruzi tyrosyl tRNA synthetase (TcYRS) SOP; type: functional; conditions: 30 µM
[9] = biological target: Chromo domain-containing protein 1 (Saccharomyces cerevisiae (strain ATCC 204508 / S288c) (Baker's yeast)) (UniProt P32657); assay: ScCHD-1 Enzyme Inhibition Assay; type: functional; conditions: 30 µM; note: in the data most compounds retested in dose-response had high values
Chromo domain-containing protein 1 (Saccharomyces cerevisiae (strain ATCC 204508 / S288c) (Baker's yeast)), sequence (P32657 whole entry, the tested form may be a part): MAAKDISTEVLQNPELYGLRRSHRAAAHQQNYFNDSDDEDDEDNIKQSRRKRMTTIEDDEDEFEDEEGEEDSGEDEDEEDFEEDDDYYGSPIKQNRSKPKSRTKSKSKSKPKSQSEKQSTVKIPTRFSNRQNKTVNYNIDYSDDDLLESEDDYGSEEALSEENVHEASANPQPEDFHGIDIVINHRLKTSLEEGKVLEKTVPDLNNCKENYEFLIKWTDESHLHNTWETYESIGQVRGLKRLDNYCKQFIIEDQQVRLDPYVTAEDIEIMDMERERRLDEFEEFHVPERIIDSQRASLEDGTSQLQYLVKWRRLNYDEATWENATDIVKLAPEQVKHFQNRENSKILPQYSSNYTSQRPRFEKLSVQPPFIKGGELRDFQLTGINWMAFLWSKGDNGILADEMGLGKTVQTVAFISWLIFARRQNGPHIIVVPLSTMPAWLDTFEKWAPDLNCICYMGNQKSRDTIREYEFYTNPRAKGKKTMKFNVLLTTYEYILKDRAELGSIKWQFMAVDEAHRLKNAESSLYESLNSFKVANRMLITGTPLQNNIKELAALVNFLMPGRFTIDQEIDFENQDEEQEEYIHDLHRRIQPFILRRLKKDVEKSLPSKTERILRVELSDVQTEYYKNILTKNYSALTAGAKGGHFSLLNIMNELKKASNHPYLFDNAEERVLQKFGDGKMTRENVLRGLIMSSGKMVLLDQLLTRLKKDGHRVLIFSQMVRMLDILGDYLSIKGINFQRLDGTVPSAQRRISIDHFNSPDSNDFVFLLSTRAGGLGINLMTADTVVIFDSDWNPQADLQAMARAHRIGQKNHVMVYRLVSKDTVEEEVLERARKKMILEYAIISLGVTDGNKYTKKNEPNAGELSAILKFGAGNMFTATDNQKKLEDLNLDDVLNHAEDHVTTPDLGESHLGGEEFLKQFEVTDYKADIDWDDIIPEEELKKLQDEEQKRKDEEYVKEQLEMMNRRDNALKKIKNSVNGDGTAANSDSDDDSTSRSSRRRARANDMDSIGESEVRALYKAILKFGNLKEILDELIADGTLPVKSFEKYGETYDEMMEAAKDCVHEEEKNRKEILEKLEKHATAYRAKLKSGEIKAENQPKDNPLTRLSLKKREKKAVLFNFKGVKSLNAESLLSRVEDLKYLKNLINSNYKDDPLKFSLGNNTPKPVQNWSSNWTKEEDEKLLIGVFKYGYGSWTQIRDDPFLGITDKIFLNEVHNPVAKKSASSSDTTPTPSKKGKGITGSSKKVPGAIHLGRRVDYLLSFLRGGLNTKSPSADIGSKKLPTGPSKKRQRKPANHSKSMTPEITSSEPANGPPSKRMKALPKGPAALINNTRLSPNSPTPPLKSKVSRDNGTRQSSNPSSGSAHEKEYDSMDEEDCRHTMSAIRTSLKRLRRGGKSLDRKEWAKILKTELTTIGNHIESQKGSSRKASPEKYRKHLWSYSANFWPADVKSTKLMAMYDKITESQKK

Protein translocase subunit SecA (Escherichia coli (strain K12)), sequence (P10408 whole entry): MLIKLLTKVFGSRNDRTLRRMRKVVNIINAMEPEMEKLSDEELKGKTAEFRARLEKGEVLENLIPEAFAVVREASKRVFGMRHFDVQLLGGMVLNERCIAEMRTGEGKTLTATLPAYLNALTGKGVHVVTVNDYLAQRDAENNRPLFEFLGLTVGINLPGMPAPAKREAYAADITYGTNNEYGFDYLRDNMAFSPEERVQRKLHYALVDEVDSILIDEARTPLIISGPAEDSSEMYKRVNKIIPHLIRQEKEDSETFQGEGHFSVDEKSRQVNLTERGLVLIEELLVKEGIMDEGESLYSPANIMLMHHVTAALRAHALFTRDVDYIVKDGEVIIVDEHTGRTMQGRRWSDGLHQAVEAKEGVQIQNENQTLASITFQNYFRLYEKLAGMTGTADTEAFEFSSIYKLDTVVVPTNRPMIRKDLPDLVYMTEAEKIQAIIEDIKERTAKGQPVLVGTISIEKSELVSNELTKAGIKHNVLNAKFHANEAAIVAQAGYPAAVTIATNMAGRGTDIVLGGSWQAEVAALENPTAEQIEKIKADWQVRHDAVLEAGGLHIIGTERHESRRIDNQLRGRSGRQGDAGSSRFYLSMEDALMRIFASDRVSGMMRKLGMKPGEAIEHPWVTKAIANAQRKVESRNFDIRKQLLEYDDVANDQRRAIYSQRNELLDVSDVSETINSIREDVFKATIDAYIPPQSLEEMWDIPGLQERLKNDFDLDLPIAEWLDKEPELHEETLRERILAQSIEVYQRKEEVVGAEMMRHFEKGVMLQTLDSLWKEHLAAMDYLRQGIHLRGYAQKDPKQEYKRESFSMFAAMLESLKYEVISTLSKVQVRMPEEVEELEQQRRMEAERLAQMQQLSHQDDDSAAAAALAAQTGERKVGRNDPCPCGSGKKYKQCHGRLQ

| SMILES | Percent Effect [1] [%] | Percent Effect [2] [%] | Percent Effect [3] [%] | Percent Effect [4] [%] | Percent Effect (Trypanosoma cruzi) [%] | Percent Effect [5] [%] | Percent Effect [6] [%] | Percent Effect (Homo sapiens) [%] | Percent Effect [7] [%] | Percent Effect [8] [%] | Percent Effect [9] [%] |
| --- | --- | --- | --- | --- | --- | --- | --- | --- | --- | --- | --- |
| O=C1CCC2(CCN(Cc3cc(F)cc(F)c3)CC2)CN1CCO | -6.11 | 4.17 | -0.613 | 0.944 | 1.85 | -24.7 | 9.12 | -8.34 | 3.16 | 10.3 | -0.52 |
| c1ccc(CN2CC[C@@H]3O[C@@H](COCC4CCOCC4)CC[C@@H]32)nc1 | -4.64 | 10.7 | 1.98 | -3.4 | -0.394 | 2.1 | 12.4 | -2.6 | 2.13 | 8.97 | -2.41 |
| O=C(COc1cccc(Br)c1)N1CCOCC1c1ncon1 (stereo unspecified) | -1.32 | -2.7 | -2.58 | -3.06 | 6.13 | 1.6 | 1.44 | -26.1 | 1.48 | -1.24 | -4.52 |
| Cc1nn(CC(=O)N2CCCC2Cn2cccn2)c(C)c1Cl (stereo unspecified) | -7.11 | 21.6 | 0.532 | 8.29 | 5.86 | 36.2 | 22.9 | 21.4 | 9.9 | 20.7 | -6.56 |
| CCOCCCNc1nc(O)cc(C2CC(=O)N(C)C2)n1 (stereo unspecified) | -3.32 | 6.76 | -1.4 | 1.36 | 3.95 | -4.41 | 9.83 | -10.5 | 1.07 | 9.09 | -25.9 |
| O=C(CN1CCCC1Cn1cncn1)NCCOc1cccc(F)c1 (stereo unspecified) | -4.88 | 0 | -3.72 | 14.3 | -0.84 | -2.52 | -3.47 | -2.63 | 0.493 | 1.24 | 5.23 |
| CC(C)OCc1ncn2c1CN(Cc1ccc(F)cc1)CCC2 | -4.79 | 8.11 | 2.07 | 2.94 | -4.79 | -6.05 | 22 | -10.1 | 3.24 | 12.8 | -0.808 |
| CN(C)C(=O)c1cnc2n1CCN(Cc1ccccc1)C2 | 1.01 | 13.3 | 6.19 | -6.07 | -7.87 | 8.62 | 15.2 | 0.000462 | 3.19 | 8.97 | -5.59 |
| O=C(CCc1c[nH]cn1)N1CC[C@@H](c2ccc3ccccc3c2)[C@H](O)C1 | -5.41 | 10.7 | -4.75 | 24.9 | 5.16 | 8.85 | 9.77 | 15.3 | 7.1 | 13.6 | 106 |
| CCc1nnsc1C(=O)NC1CCN(c2ccccn2)CC1 | -1.79 | 18.9 | 1.62 | 8.18 | 5.38 | 21.1 | 15 | 15.5 | 3.23 | 16.1 | -7.21 |
| CC(=O)N1CCCC(c2cnc(-c3c(C)nn(C)c3C)cn2)C1 (stereo unspecified) | -2.17 | 0 | 6.16 | -0.374 | -2.17 | -1.17 | -4.67 | 8.02 | 2.13 | 6.41 | -1.64 |
| Cc1nc(CN2CCCN(C(=O)C(C)OCC3CC3)CC2)cs1 (stereo unspecified) | -1.24 | 3.8 | 0.098 | 0.839 | 3.38 | 0.215 | 10.6 | 4.67 | 3.12 | 2.53 | -18.2 |
| Cn1nccc1CNC(=O)Nc1cc(C(F)(F)F)c[nH]c1=O | -2.37 | 7.89 | -1.77 | 11.9 | 2.44 | 8.43 | 4.51 | 0.842 | 6.37 | 12.2 | -9.48 |
| CNc1nc2c(s1)C(c1c(F)cccc1Cl)CC(=O)N2 (stereo unspecified) | -1.81 | 13.2 | -308 | 1.93 | 4.58 | -4.73 | 6.81 | -0.412 | 2.13 | 2.6 | 22.5 |
| CC(C)N(C)S(=O)(=O)N(C)Cc1ccc2c(c1)OCO2 | -6.28 | 15.6 | -11.7 | 5.6 | 10.5 | 2.49 | 12.7 | 13.3 | 5.83 | 21.9 | -8.74 |
| O=C(COCc1nc(-c2ccncc2)no1)NC1CCCCC1 | -6.1 | 7.79 | 1.21 | 9.68 | 2.46 | 0 | 7.65 | 5.36 | 7.53 | 13.6 | -2.34 |
| COc1ccnc(N2CCN(CC(=O)N3CCOCC3)CC2)n1 | -3.7 | 18.4 | 3.44 | -1.28 | -0.28 | -5.04 | 8.54 | -2.03 | 8.37 | 18.5 | -6.56 |
| CCC(NC(=O)C1CCN(S(C)(=O)=O)CC1)c1ccc(OC)c(C)c1 (stereo unspecified) | -0.552 | 2.6 | 0.574 | 27.4 | 4.03 | -4.14 | 15.3 | -3.86 | 2.15 | 1.24 | 120 |
| Cc1ccc(S(=O)(=O)Nc2ccc(=O)n(C)c2)cc1 | -2.01 | 20.2 | -48.5 | -4.13 | 2.55 | 4.18 | 17.1 | 36 | 6.4 | 13.9 | -4.02 |
| COc1ccc(NC(C)C(=O)N2CCN(c3ncccn3)CC2)cn1 (stereo unspecified) | -5.21 | 8.22 | -137 | -2.83 | 3.13 | 8.18 | 0.71 | -4.13 | 3.23 | 7.5 | -3.06 |
| CC1=Nc2c(c(=O)[nH]n2C(C)C)C(c2ccc(F)c(F)c2)S1 (stereo unspecified) | -5.53 | -6.67 | 8.28 | 12.2 | -0.197 | 1.58 | 9.8 | 34 | 18 | 20.5 | 2.07 |
